Mtb FBA inh = inhibits M. tuberculosis FBA enzyme | inhibition, % at 1 µM | 2.3% of 360,000 active | purified M. tuberculosis FBA, fluorescence read-out | P9WQA3;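 further: 0% = vehicle and 100% = reference inhibitor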
Target sequence (P9WQA3 whole entry, looked up): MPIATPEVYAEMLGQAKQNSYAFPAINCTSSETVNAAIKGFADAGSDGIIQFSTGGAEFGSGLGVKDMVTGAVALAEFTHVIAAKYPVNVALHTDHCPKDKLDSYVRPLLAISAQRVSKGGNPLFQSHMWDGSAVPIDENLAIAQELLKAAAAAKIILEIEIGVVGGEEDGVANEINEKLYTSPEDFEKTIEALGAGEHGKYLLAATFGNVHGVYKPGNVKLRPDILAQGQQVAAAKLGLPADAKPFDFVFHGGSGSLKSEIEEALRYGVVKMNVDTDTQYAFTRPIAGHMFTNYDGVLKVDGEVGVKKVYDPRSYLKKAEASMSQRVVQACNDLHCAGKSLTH
Mtb betalactam = beta-lactam sensitization of Mtb H37Rv; M. tuberculosis H37Rv growth with meropenem, percent inhibition; inhibition, % at 25 µM; 0.27% of 330,000 active; AID 434955; call rule not given here;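 further: growth measured after seven days incubation then overnight dye step; 0% = bacteria only wells and 100% = bacteria with antibiotic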
GDH-TPI counter-1 = counter-screen for M. tuberculosis FBA inhibitors: GDH-TPI coupled enzymes; GDH-TPI coupled enzyme counterscreen, NADH absorbance; inhibition, % at 4.8 µM; 1.2% of 360,000 active; in the data active means inhibition above about 30%;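 further: 0% = DMSO wells and 100% = wells lacking the enzyme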
CCHF vOTU inh = blocks the CCHF virus ovarian tumor domain protease | CCHFV vOTU protease, Pep-AMC fluorescence | 0.55% of 370,000 active | AID 651958 | inhibition, % at 11.5 µM; in the data active means inhibition above about 30%; further: 0% = vehicle wells with enzyme and 100% = no enzyme wells
RecA splice inh = inhibitors of M. tuberculosis RecA intein splicing | P9WHJ3 | cell-free RecA intein splicing, fluorescence | inhibition, % (concentration not given with the values) | 0.75% of 290,000 active; in the data active means inhibition above about 30%;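 further: 0% = vehicle wells and 100% = reference inhibitor control wells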
Mtb FBA confirm = confirmation of M. tuberculosis fructose-bisphosphate aldolase inhibitors. inhibition, % at 1 µM. 78% of 5,600 active. purified M. tuberculosis FBA, fluorescence read-out. shares compounds with Mtb FBA inh. AID 651616;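 further: 0% = vehicle wells and 100% = reference inhibitor wells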
GDH-TPI counter-2 = inhibits GDH-TPI coupling enzymes, flagging Mtb FBA hits. shares compounds with Mtb FBA inh. GDH-TPI coupled enzyme counterscreen, fluorescence. inhibition, % at 1 µM. 81% of 5,600 active; in the data active means inhibition above about 10%
GDH-TPI dose = inhibits GDH-TPI coupling enzymes in dose response. shares compounds with Mtb FBA inh. GDH-TPI coupled enzyme assay, fluorescence, artifact counterscreen. IC50, µM. 79% of 170 active; call rule not given here
An asterisk follows results filed as active; ? = inconclusive; . = no result shown; + = active, no number. In the library only some 4.2% were active in any assay of this set; here they are far more common. Unless noted, no stated cut-off is given here; in the data, active means inhibition above about 27%; inactive means the rest.

SMILES	Mtb FBA inh	Mtb betalactam	GDH-TPI counter-1	CCHF vOTU inh	RecA splice inh	Mtb FBA confirm	GDH-TPI counter-2	others
Cc1ccc(Cn2cccc(-c3nc4ccccc4s3)c2=O)cc1	54.5*	-15.0	18.3	-77.0	-11.9	114.6*	107.0*
CSc1ccc(/C=C/C(=O)OCC(=O)NCC2CCCO2)cc1 (stereo unspecified)	45.2*	2.9	30.0	-63.1	.	52.7*	49.3*
N#Cc1nc(-c2cccc3ccccc23)oc1NCCN1CCCCC1	70.0*	20.6	11.0	-159.0	-1.9	195.2*	188.4*
C=CCN(CC#Cc1ccccc1)CC=C	.	.	.	5.6	.	.	.
Fc1ccc(CNc2cnccn2)cc1	70.9*	-2.9	17.5	-56.9	0.3	-3.0	-5.1
COc1cc(/C=C2/SC(=O)NC2=O)ccc1Oc1ccc([N+](=O)[O-])cc1[N+](=O)[O-]	-0.7	81.9	26.5	-2.2	17.0	.	.
CCOc1cc(C2Nc3ccccc3C(=O)N2c2ccccc2)ccc1O (stereo unspecified)	9.9	5.2	24.9	-1.3	-1.4	.	.
CC(OC(=O)c1ccccc1NCCO)C(=O)NCC(=O)Nc1ccc(F)c(F)c1F (stereo unspecified)	90.7*	-24.1	0.0	-147.4	-1.8	127.8*	97.1*
CCNC(=S)N/N=C1\C(=O)c2cccc3cccc1c23	-2.3	.	21.3	2.2	3.7	.	.
CCC(C)Sc1cccc(-c2nc3ccccn3c2NCc2ccccc2)c1 (stereo unspecified)	32.3*	9.4	5.4	-6.4	.	113.4*	91.5*
O=C(O)c1cc(Cl)ccc1-c1ccc(/C=C/c2cc(C(F)(F)F)[nH]c(=O)n2)o1	6.8	-5.7	16.4	-2.4	-11.9	.	.
COc1ccc(C2C=C(c3ccccc3)Nc3nnnn32)cc1 (stereo unspecified)	8.6	9.1	7.2	-5.0	-14.2	.	.
COCCNC(=O)C1(C)CCN(C(=O)c2ccc3c(c2)C(C)(C)CCC3(C)C)C1 (stereo unspecified)	27.2*	.	-0.9	-6.9	.	-3.7	-7.5
O=C(/C=C/c1ccc2c(c1)OCO2)c1cccnc1	4.2	-0.8	20.7	6.6	0.6	.	.
CCCn1c(=O)c2c(C(F)(F)F)cc(-c3ccco3)nc2n(CCC)c1=O	9.7	1.8	5.0	-4.5	-3.8	.	.
CCCc1cc(=O)oc2cc(C)cc(OCC(=O)NC(Cc3c[nH]c4ccc(O)cc34)C(=O)O)c12 (stereo unspecified)	19.1	-1.7	0.0	-3.8	-6.4	.	.
COC(=O)[C@]12C[C@H](CC(=O)NCCCN3CCCC3=O)C(=O)N(Cc3ccco3)C1=C[C@H](C(C)(C)C)O[C@@H]2C	.	.	.	2.3	.	.	.
COc1ccc(OC)c(S(=O)(=O)N2CCC(c3cn4ccccc4n3)CC2)c1	.	.	.	-23.8	.	.	.
COC(=O)C1CN(CC(C)C)CCS(=O)(=O)N1Cc1cccc(Cl)c1 (stereo unspecified)	.	.	.	1.3	.	.	.
COc1ccc(-c2sc3cc4c(cc3c2C#Cc2ccc(N)cc2)OCO4)cc1	66.4*	58.0	26.0	-2.2	.	69.5*	65.9*
CC1CCN(C2=NC(=O)N(c3ccc(Br)cc3)C(=O)C2)CC1	.	.	.	-3.9	.	.	.
COc1ccccc1-c1c(C)oc2cc(OC(=O)c3ccco3)ccc2c1=O	36.0*	0.9	0.6	-77.7	30.6*	15.0	1.4	GDH-TPI dose=4.51*
CC(=C/c1ccccc1)/C=N/NC(=O)c1cccs1	-3.3	8.3	28.9	20.8	5.9	.	.
Cc1ccc(S(=O)(=O)Oc2ccc(/C=N/N=C3/NC(=O)C(CC(=O)O)S3)cc2)cc1 (stereo unspecified)	1.1	.	22.1	10.1	.	.	.
COc1cccc(C(=O)NCCN2C(=O)C3C4C=CC(C4)C3C2=O)c1 (stereo unspecified)	.	.	.	-4.8	.	.	.
SMILES	Mtb FBA inh	Mtb betalactam	GDH-TPI counter-1	CCHF vOTU inh	RecA splice inh	Mtb FBA confirm	GDH-TPI counter-2	others
COc1cccc(CNC(=O)COC(=O)/C=C/c2ccc(SC)cc2)c1	36.5*	-2.7	13.7	-19.4	.	+	+
CCOCCCn1c(C)nc2c(c1=O)c1nc3ccccc3nc1n2-c1ccc(C)cc1	4.6	.	4.9	.	1.3	.	.
N#Cc1cccc(NC(=O)OC2CCC23CCC(c2ccccc2)CC3)c1 (stereo unspecified)	.	.	.	1.0	.	.	.
Cc1[nH]nc2c1C(c1ccccc1)N(c1ccccc1)C2=O (stereo unspecified)	.	.	.	-6.2	.	.	.
O=C(COC(=O)c1cccc2ccccc12)NCC1CCCO1 (stereo unspecified)	36.4*	1.2	3.3	0.5	-1.6	137.2*	119.5*
Fc1cccc2sc(Nc3nnc(-c4ccccc4)o3)nc12	63.8*	?	44.6*	18.6	3.2	+	+
O=C(O)CCc1nn2c3ccccc3n(Cc3ccccc3F)c2nc1=O	36.9*	-1.9	5.0	-19.7	2.2	110.0*	86.5*
COC(=O)C1=C(c2ccc(-c3ccccc3)c(F)c2)C[C@@H]2CC[C@H]1N2C(=O)NCCNC(C)=O	42.9*	-2.5	3.1	-1.8	.	45.3*	37.8*
O=C1CN=C(c2ccc(F)cc2)c2oc3ccccc3c2N1	-2.5	-0.7	4.1	4.7	-0.6	.	.
COc1ccc(Oc2c(Br)cnn(Cc3cccc4ccccc34)c2=O)cc1	.	.	.	-0.8	.	.	.
O=C(/C=C/c1cccc(F)c1)Nc1ccc(S(=O)(=O)Nc2ncccn2)cc1	92.8*	52.0	28.8	-3.3	0.6	29.3*	3.5	GDH-TPI dose=>10
C[C@@H]1COc2cc(Br)ccc2S(=O)(=O)N1Cc1cn(Cc2ccc(C(F)(F)F)cc2)nn1	.	.	.	5.4	.	.	.
CCCOc1ccc(-c2cn3ccccc3n2)cc1	30.2*	5.6	3.5	-27.5	0.8	54.8*	37.6*
O=C(Nc1ccc(Cl)c(Cl)c1)Nc1ccccc1C(=O)O	52.5*	-5.8	-1.3	-2.3	4.2	34.5*	19.4*
COc1ccc(C(=O)NN/C(=N/S(=O)(=O)c2ccc(C)cc2)c2ccccc2)cc1	58.6*	5.5	6.5	7.0	2.6	+	+
O=C(c1cc2c(s1)CCCC2)N1CCN(Cc2ccc3c(c2)OCO3)CC1	4.8	92.9	1.9	11.2	5.9	.	.
Nc1c(C(=O)c2ccccc2)oc2ccc(Br)cc12	4.2	-20.1	8.5	1.7	-15.2	.	.
O=C(O)c1cc(-c2c[nH]c3ccccc23)nc2ccc3ccccc3c12	44.9*	-0.8	18.2	-5.4	-8.5	+	135.7*
COc1ccc2c(c1)cc(C(=O)N[C@@H](Cc1ccccc1)C(=O)O)n2C	91.7*	-1.8	0.7	-13.8	0.5	121.3*	87.5*

From PubChem BioAssay
